From PubChem BioAssay
Sampled rows, rich in hits. Any-hit rate of the full collection: about 1.6%.
HTR2A ag: agonists of mouse serotonin 5-HT2A receptor (HTR2A); CHO-K1 mHTR2A beta-arrestin complementation, luminescence; percent of 30 µM serotonin response; actives 0.66% (n = 360,000); activation, % at 7.6 µM; AID 624169; P35363;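 active = activation above a run cutoff, the mean activation of all tested compounds plus 3 SD, cut at about 14% in these data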;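 note: 0% = plate median of compound wells and 100% = 30 µM serotonin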
Target sequence (P35363 whole entry, looked up): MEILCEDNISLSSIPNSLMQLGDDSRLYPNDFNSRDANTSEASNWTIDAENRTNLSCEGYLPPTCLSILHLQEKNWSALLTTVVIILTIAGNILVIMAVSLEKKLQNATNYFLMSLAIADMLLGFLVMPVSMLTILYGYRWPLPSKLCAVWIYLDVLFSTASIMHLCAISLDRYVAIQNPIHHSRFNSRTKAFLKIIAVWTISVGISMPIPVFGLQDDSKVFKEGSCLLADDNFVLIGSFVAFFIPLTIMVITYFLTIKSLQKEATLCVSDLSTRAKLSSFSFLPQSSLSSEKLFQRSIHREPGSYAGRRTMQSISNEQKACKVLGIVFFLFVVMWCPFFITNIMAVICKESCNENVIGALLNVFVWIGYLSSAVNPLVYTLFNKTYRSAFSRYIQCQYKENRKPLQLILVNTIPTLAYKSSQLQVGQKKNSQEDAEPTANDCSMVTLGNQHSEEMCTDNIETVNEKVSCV
HTR5A ag ctr: activates human HTR5A in OPRM1-OPRD1 agonist counter-screen; P47898; HTR5A agonist assay, luminescence, cell-based; activation, % at 9.3 µM; actives 0.61% (n = 340,000); in the data active = activation mostly above about 9.5%, no sharp cut-off; inactive = mostly below about 7.6%;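 note: 0% = cells with vehicle only and 100% = reference agonist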
HTR5A inv ctr: counter-screen for OPRM1-OPRD1 inverse agonists: human HTR5A inverse agonism; P47898; HTR5A cell line, luminescence; inhibition, % at 9.3 µM; actives 0.083% (n = 340,000); AID 504634; in the data active = inhibition mostly above about 23%, no sharp cut-off; inactive = mostly below about 18%;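 note: 0% = cells with DMSO and 100% = no-cell wells with DMSO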
MOR-DOR ag-1: agonists of human mu-delta opioid receptor heterodimerization; actives 0.3% (n = 340,000); P35372+P41143; cells, OPRM1-OPRD1 heterodimerization, luminescence; activation, % at 9.3 µM; in the data active = activation above about 18%;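 note: 0% = vehicle-treated cells and 100% = reference agonist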
MOR-DOR inv ag-1: mu-delta opioid heterodimer inverse agonism. cell-based MOR-DOR heterodimer luminescence. inhibition, % at 9.3 µM. actives 0.21% (n = 340,000). AID 504357; in the data active = inhibition above about 22%, passing the limit was not always enough;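 note: 0% = cells with DMSO and 100% = wells without cells with DMSO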
MOR-DOR inv conf: OPRM1-OPRD1 heterodimer inverse agonism, confirmation | shares compounds with MOR-DOR inv ag-1 | cells expressing OPRM1/OPRD1 heterodimer, luminescence | inhibition, % at 9.3 µM | actives 20% (n = 580) | AID 504900; in the data active = inhibition above about 32%;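 note: 0% = cells with DMSO and 100% = wells lacking cells with DMSO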
HTR5A inv ctr2: HTR5A inverse agonism, opioid heterodimer counter-screen. AID 504914. HTR5A-expressing cells, luminescence. inhibition, % at 9.3 µM. shares compounds with MOR-DOR inv ag-1. 580 tested, under 10 active;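 note: 0% = cells with DMSO and 100% = no-cell wells with DMSO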
MOR-DOR inv ag-2: inverse agonist of OPRM1-OPRD1 heterodimerization in HTR5A counter-screen; U2OS counter-screen cells, complementation luminescence; inhibition, % at 9.3 µM; 190 tested, under 10 active; shares compounds with HTR5A inv ctr;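 note: 0% = cells with DMSO and 100% = wells without cells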
HTR5A inv confrm: confirmation of human HTR5A inverse agonists; HTR5A-expressing cells, inverse agonism, luminescence; shares compounds with HTR5A inv ctr; inhibition, % at 9.3 µM; 190 tested, under 10 active;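 note: 0% = cells with DMSO and 100% = no cells with DMSO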
MOR-DOR ag-2: promotes OPRM1-OPRD1 heterodimerization in HTR5A counter-screen. shares compounds with HTR5A ag ctr. U2OS counter-screen cells, complementation luminescence, 3 h. activation, % at 9.3 µM. actives 13% (n = 800). AID 504913; in the data active = activation above about 18%
HTR5A ag confirm: confirmation of human HTR5A agonists. shares compounds with HTR5A ag ctr. actives 17% (n = 800). AID 504915. HTR5A agonist cell assay, luminescence. activation, % at 9.3 µM; in the data active = activation above about 17%;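 note: 0% = cells with vehicle only and 100% = full reference agonist response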
* marks the source's active call; other numbers are inactive results; · = no result given. Unless noted, the rule behind the calls is not given here.

SMILES	HTR2A ag	HTR5A ag ctr	HTR5A inv ctr	MOR-DOR ag-1	MOR-DOR inv ag-1	MOR-DOR ag-2	HTR5A ag confirm	others
CCOC(=O)C1(CCc2ccccc2)CCN(C2CCSCC2)CC1	-3	-3	7	2	-10	·	·
COc1cc(CNCCc2c[nH]c3ccccc23)cc(OC)c1	8	15*	-57	-4	17	369*	2
COc1ccc2c(CCN)c[nH]c2c1	12	32*	-190	-1	5	-1	-1
CCOC(=O)[C@]12Cc3ccccc3[C@H]1N(CCC(=O)OC)C(=O)c1cc(OC)ccc12	-5	·	·	·	·	·	·
CN1CCC(c2c[nH]c3ccccc23)C1 (stereo not given)	4	29*	-106	-4	18	23*	10
C=CCNC(=S)N1Cc2cc(Br)ccc2-n2nncc2C1	0	·	·	·	·	·	·
CCCCn1c(NS(=O)(=O)c2ccccc2)c(C(=O)OCC)c2nc3ccccc3nc21	-2	0	13	-6	32*	·	·	MOR-DOR inv conf=-16;HTR5A inv ctr2=-14
O=P1(c2ccccc2)CC=CC1	3	·	·	·	·	·	·
CCC1C(c2ccccc2)NC(c2ccccc2)CC1(O)c1ccc(F)cc1 (stereo not given)	-2	17*	-44	8	-40	9	1
COc1ccc(CNC(=O)C(NC(C)=O)C(C)C)cc1OC (stereo not given)	-1	-7	18*	-2	10	·	·	MOR-DOR inv ag-2=5;HTR5A inv confrm=-8
CN1CC[C@]23c4c5ccc(OC6OC(C(=O)O)[C@@H](O)C(O)[C@H]6O)c4OC2C(O)C=CC3[C@H]1C5 (stereo not given in full)	5	4	-10	8	-34	·	·
C=C(C)[C@@]12OC3(c4ccccc4)O[C@@H]1C1[C@@H]4O[C@]4(CO)[C@@H](O)[C@]4(O)C(=O)C(C)=C[C@H]4[C@@]1(O3)[C@H](C)[C@H]2OC(=O)/C=C/C=C/c1ccccc1 (stereo not given in full)	-1	33*	4	-2	12	-4	-2
O=S(=O)(c1cccc(C(F)(F)F)c1)N1Cc2ccccc2-n2nncc2C1	-1	·	·	·	·	·	·
C=CCn1c(O)c(C(CC)=NCCc2c[nH]c3ccccc23)c(=O)[nH]c1=O	4	31*	-104	-1	3	-2	-1
COC(=O)[C@@H]1N=C(c2ccc(OC)cc2)O[C@]12C(=O)N(C)c1cccc(Cl)c12	-4	·	·	·	·	·	·
O=[N+]([O-])c1ccc(C[n+]2c(-c3ccccc3)cc(-c3ccccc3)cc2-c2ccccc2)cc1	10	2	-7	-2	10	·	·
CC(C)(C)OC(=O)c1c(N)n(Cc2ccco2)c2nc3ccccc3nc12	4	1	20	-7	40*	·	·	MOR-DOR inv conf=96*;HTR5A inv ctr2=17
CCC1CCCCN1CC(=O)c1ccc(OC(F)F)cc1 (stereo not given)	-2	6	17	-8	42*	·	·	MOR-DOR inv conf=14;HTR5A inv ctr2=41
C=CCN1Cc2ccccc2-n2nncc2C1	-4	·	·	·	·	·	·
C[C@H](CO)N1C[C@H](C)[C@@H](CN(C)C(=O)Oc2ccccc2)OCc2cnnn2CCCC1=O	-2	·	·	·	·	·	·
